# LAP4-GFP MLPCN: alters LAP4-GFP fluorescence in TOR pathway yeast screen; AID 2023; GFP response vs DMSO, % at 10 µM; S. cerevisiae LAP4-GFP multiplex, flow cytometry GFP, 3 h; median GFP as percent of DMSO wells; 0.34% of 320,000 active;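 active = GFP response vs DMSO above a set limit, about the screen mean plus 3 SD, cut at about 150% in these data; inconclusive = under 70 cell events counted for the yeast strain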
# MEP2 TOR yeast: yeast TOR pathway MEP2-GFP modulation; S. cerevisiae MEP2-GFP strain, flow cytometry GFP, 3 h; 100% = DMSO control level; GFP response vs DMSO, % at 10 µM; 0.51% of 330,000 active; AID 2016;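 active = GFP response versus DMSO above a set limit, roughly screen mean plus 3 SD, cut at about 180% in these data; inconclusive = fewer than 70 cells counted for a yeast strain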;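 also: median GFP fluorescence of the barcode-gated MEP2-GFP cells per well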
# CIT2-GFP yeast: alters CIT2-GFP fluorescence in TOR pathway yeast screen; S. cerevisiae CIT2-GFP strain, flow cytometry, 3 h; 100 means same as DMSO wells; GFP response vs DMSO, % at 10 µM; 0.065% of 320,000 active; AID 2029;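 active = GFP response relative to DMSO above a set limit, near the screen mean plus 3 SD, cut at about 150% in these data; inconclusive = Fewer than 70 cells measured for a yeast strain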;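 also: ratio of well median GFP fluorescence to mean of DMSO wells on the plate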
# VLA-4 inh: inhibition in a human VLA-4 binding assay. P13612. VLA-4 expressing cells, ligand binding flow cytometry. inhibition, % (about 7 µM as worked out from the volumes in the protocol). 0.2% of 330,000 active. AID 2557; in the data active = inhibition above about 50%
# Target sequence (P13612 whole entry, looked up): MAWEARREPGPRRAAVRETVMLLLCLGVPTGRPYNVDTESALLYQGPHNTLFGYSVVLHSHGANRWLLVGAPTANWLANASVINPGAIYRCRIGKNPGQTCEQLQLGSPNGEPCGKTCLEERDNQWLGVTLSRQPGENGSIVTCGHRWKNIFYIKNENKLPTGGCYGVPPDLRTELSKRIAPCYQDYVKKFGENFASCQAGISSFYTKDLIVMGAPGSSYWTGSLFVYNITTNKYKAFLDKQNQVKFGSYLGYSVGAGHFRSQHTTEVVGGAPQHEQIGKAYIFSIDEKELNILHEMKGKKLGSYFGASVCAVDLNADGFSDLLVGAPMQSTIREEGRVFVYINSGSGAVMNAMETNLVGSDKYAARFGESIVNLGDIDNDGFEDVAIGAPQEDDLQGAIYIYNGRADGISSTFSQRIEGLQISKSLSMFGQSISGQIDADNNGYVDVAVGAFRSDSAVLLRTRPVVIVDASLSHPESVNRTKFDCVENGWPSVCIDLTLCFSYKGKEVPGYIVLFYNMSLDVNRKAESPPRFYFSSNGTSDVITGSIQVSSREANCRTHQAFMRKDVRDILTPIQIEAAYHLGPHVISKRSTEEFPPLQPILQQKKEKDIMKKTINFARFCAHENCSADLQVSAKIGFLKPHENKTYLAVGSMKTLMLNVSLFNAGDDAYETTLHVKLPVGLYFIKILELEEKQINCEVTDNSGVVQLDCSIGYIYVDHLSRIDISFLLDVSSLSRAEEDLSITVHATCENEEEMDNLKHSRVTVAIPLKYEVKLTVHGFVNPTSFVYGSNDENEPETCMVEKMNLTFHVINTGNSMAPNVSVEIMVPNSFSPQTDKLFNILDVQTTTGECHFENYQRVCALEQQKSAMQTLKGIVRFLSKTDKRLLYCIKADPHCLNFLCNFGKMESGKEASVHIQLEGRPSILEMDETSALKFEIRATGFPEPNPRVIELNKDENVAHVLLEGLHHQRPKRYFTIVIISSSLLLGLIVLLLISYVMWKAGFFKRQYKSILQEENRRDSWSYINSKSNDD
# AGP1-GFP MLPCN: alters AGP1-GFP fluorescence in TOR pathway yeast screen | AID 2066 | S. cerevisiae AGP1-GFP multiplex flow cytometry, 3 h; GFP as percent of DMSO wells | GFP response vs DMSO, % at 10 µM | 0.02% of 320,000 active;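 active = GFP response relative to DMSO above a set limit, near screen average plus 3 SD, cut at about 150% in these data; inconclusive = fewer than 70 cells counted for the yeast strain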;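 also: median GFP channel fluorescence of the gated AGP1 strain per well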
# RPL19A TOR yeast: modulators of TOR pathway RPL19A-GFP in S. cerevisiae | 0.3% of 330,000 active | percent response vs DMSO, % at 10 µM | S. cerevisiae RPL19A-GFP strain, flow cytometry, 3 h; active compounds read low | AID 2025;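 active = percent response vs DMSO below 50%; inconclusive = fewer than 70 events counted for the yeast strain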;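 also: median channel GFP fluorescence of the barcoded RPL19A-GFP strain; ratio of sample median GFP to plate DMSO average so 100% = DMSO; lower means less RPL19A-GFP as with rapamycin TOR inhibition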
# The depositor's hits bear a star; ? = inconclusive; . = no result shown; + = active, no number; [ ] = remark or other dose. Shown are actives, neighbours in structure and some others; about 1.1% of the full set was active somewhere.
SMILES,LAP4-GFP MLPCN,MEP2 TOR yeast,CIT2-GFP yeast,VLA-4 inh,AGP1-GFP MLPCN,RPL19A TOR yeast
O=S(=O)(c1cccc2nonc12)N1CCCCCC1,112.0,97.8,95.8,6.1,99.0,96.9
CCOc1ccc(S(=O)(=O)N2CCOCC2)cc1NC(=O)CSCc1ccc(C)cc1,103.6,100.7,92.9,-17.2,106.4,101.5
Cc1cc(=O)[nH]c(N2CCCNCC2)n1,91.2,111.0,109.5,6.7,103.5,106.8
CCCn1c(=O)[nH]c(=O)c2c1nc(-c1ccc(C#N)cc1)n2CCOC,90.2,106.4,114.4,5.7,103.7,112.2
Cn1c(CN(O)S(=O)(=O)c2ccc(Cl)cc2)nnc1C(F)(F)F,103.1,104.4,153.8*[may fluoresce green],-4.5,116.3,92.8
CCc1ccccc1C1=CC(=O)C[C@H](c2ccc(OC)cc2)C1,87.0,86.7,97.1,9.6,94.7,95.4
O=C(O)C1CCCCC1C(=O)Nc1ccc(F)cc1F (configuration not stated),?,?,?,0.0,?,14.9*[may fluoresce violet]
O=C(Nc1ccc(Cl)cc1)C(Cl)C(=O)c1ccccc1 (configuration not stated),107.3,90.3,102.2,17.0,97.1,102.3
O=C(COC(=O)C1CC(=O)N(Cc2ccco2)C1)Nc1nc(-c2ccc(F)cc2)cs1 (configuration not stated),86.0,90.7,86.6,5.6,86.6,92.6
CCOc1cc(C(C(=O)NCC2CCCO2)N(C(=O)Cn2nnc3ccccc32)c2ccc(C(C)=O)cc2)ccc1O (configuration not stated),94.8,99.4,106.6,-0.8,104.8,102.8
COc1ccc(CNC2CCCCC2C)c(OC)c1 (configuration not stated),90.7,147.6,?,-4.9,31.8,45.3*[may fluoresce violet]
COc1ccc(/C(C)=N/NC(=O)CN(c2ccc(OC)cc2)S(=O)(=O)c2ccccc2)cc1,89.9,104.2,106.2,2.0,97.7,103.7
CC1CN(S(=O)(=O)c2ccc(C(=O)N3CCc4ccccc43)cc2)CC(C)O1 (configuration not stated),101.1,100.7,99.2,10.9,88.7,93.0
Cc1ccc(NC(=O)CN(C)S(=O)(=O)c2cccs2)c(Br)c1,50.9,211.0*[may fluoresce violet],?,-13.7,?,22.8*[may fluoresce violet]
COc1cc(/C=N/n2cnnc2)ccc1OCc1ccccc1,94.3,111.8,108.9,12.7,110.5,103.8
COC(=O)CC(NC(=O)CN1CCN(c2ccc(F)cc2)CC1)c1cccc(F)c1 (configuration not stated),90.6,97.2,101.3,-9.3,106.0,103.9
COc1ccccc1N1CCN(S(=O)(=O)c2c(C)sc3ncn(CC(=O)NCCN(C)C)c(=O)c23)CC1,89.7,257.9*[may fluoresce violet],?,3.4,?,50.1
Cc1c2ccccc2nc2c(F)c(N(C)C)c(F)c(F)c12,96.1,88.4,96.4,-12.2,93.2,99.8
CCCCN(CC)CCNC(=O)c1cc2c(-c3ccccc3F)nn(C)c2s1,71.3,674.3*[may fluoresce violet],?,-12.8,18.2,36.7*[may fluoresce violet]
O=C(C1CC1)N1CCc2cc(Br)cc(S(=O)(=O)NCc3ccccn3)c21,90.3,202.0*[may fluoresce violet],?,1.7,?,42.3*[may fluoresce violet]
COCCn1c(SCC(=O)Nc2ccccc2F)nnc1-c1ccoc1C,94.1,101.6,99.7,8.4,101.3,106.0
CCOCC(=O)Nc1ccc2c(c1)OCCO2,88.5,261.3*[may fluoresce violet],?,14.4,?,29.0*[may fluoresce violet]
COc1ccc(C(CNC(=O)c2ccc(Br)o2)N2CCN(C)CC2)cc1 (configuration not stated),101.6,102.1,112.6,7.5,108.6,102.8
Cc1ccc(C(=O)N/C(=C\c2ccc(-c3ccccc3[N+](=O)[O-])o2)C(=O)NCCCN2CCOCC2)cc1,66.4,147.8,?,5.5,?,13.4*[may fluoresce violet]
O=c1ccc(-c2ccccc2)nn1Cc1ccc(F)cc1,92.3,860.3*[may fluoresce violet],?,-7.2,18.8,29.5*[may fluoresce violet]
SMILES,LAP4-GFP MLPCN,MEP2 TOR yeast,CIT2-GFP yeast,VLA-4 inh,AGP1-GFP MLPCN,RPL19A TOR yeast
COc1ccc(N(CC(=O)N/N=C/c2cc(OC)ccc2OC)S(=O)(=O)c2ccccc2)cc1,131.0,184.6*,146.5,3.2,98.8,110.2
O=C(NC(=S)NNC(=O)c1ccco1)c1ccc(F)cc1,?,?,?,11.9,?,8.6*[may fluoresce violet]
COc1ccc(-n2nnnc2SCC(=O)c2ccc(O)c(O)c2)cc1,?,275.8*[may fluoresce violet],?,-8.3,?,12.3*[may fluoresce violet]
COC(=O)C1=CN(Cc2ccc(OC)cc2)C=C(C(=O)OC)C1c1ccsc1,98.8,256.6*[may fluoresce violet],?,-17.0,28.2,59.0
CCCS/C(N)=N/N=C/c1cc(C)ccc1O,109.6,233.9*[may fluoresce violet],?,9.0,.,57.1
Cc1nn(C)c(C(=O)Sc2cccc(Cl)c2)c1[N+](=O)[O-],154.2*,97.4,102.7,2.9,109.9,107.1
CC(C)[C@H](NC(=O)[C@@H]1CSC2c3ccccc3C(=O)N21)C(=O)NCc1ccco1 (some centres not stated),93.7,101.8,100.2,11.2,100.7,102.8
C=CCNc1nc(C(=O)OCC(=O)Nc2c(Cl)cccc2C(F)(F)F)cs1,90.6,96.9,90.0,4.4,93.5,101.1
O=c1c2ccccc2n(CC(O)CN2CCCCC2)c2ccccc12 (configuration not stated),76.2,168.8,?,-1.8,?,31.6*[may fluoresce violet]
Cc1cc(C)nc(S/C=C/C(=O)c2ccccc2F)n1,181.9*,98.0,110.5,25.4,112.4,99.8
COC(=O)COC(=O)c1ccccc1NC(=O)c1ccccc1,97.7,103.8,101.7,-3.7,89.7,96.6
CC(C)c1nnc(SCC(=O)N2CCc3ccccc32)n1C,155.9*,166.2,125.9,28.4,.,107.9
Cc1cccc(Sc2c(C=O)c3ccccc3n2C)c1,55.0,228.0*[may fluoresce violet],?,-70.9,?,64.9
CCCCOc1ccc(C(=O)N(C)CC(=O)Nc2ccc(C)cc2)cc1,97.2,100.5,103.9,4.3,98.3,106.9
COc1ccccc1C(=O)NC(=O)COC(=O)c1oc2ccccc2c1C,117.4,111.3,107.8,-2.9,114.0,106.6
Cc1ccccc1C(=O)Nc1cccc(C(=O)N/N=C/c2cc(Cl)cc([N+](=O)[O-])c2O)c1,92.4,104.9,108.2,5.6,103.1,113.3

# Screening results from PubChem.
